Assay results reported in publication PMC5700166.
Substitutions are numbered along the chain they refer to.

Tests used:
Experiment in all cases: protein-binding microarray (PBM); PBM: ~300 nM protein, 6 mM HEPES pH 7.8, 80 mM KCl, 0.5 mM EDTA, 0.5 mM EGTA, 6% glycerol, 35 ng/ul poly-dIdC, 1% milk, 1 h, room temperature; Ap Aiptasia and Nv Nematostella (sea anemones) / Co Capsaspora / Aq Amphimedon (sponge) / Dm Drosophila / Hu human; RHD is the Rel homology domain; high values mean tight binding
Details in all cases: dsDNA, one strand shown
GST-Ap-NF-kB RHD = molecular target: T1, GST-Ap-NF-kB RHD (Exaiptasia pallida (Aiptasia), UniProt A0A913YAJ5 2-422)
T1 sequence: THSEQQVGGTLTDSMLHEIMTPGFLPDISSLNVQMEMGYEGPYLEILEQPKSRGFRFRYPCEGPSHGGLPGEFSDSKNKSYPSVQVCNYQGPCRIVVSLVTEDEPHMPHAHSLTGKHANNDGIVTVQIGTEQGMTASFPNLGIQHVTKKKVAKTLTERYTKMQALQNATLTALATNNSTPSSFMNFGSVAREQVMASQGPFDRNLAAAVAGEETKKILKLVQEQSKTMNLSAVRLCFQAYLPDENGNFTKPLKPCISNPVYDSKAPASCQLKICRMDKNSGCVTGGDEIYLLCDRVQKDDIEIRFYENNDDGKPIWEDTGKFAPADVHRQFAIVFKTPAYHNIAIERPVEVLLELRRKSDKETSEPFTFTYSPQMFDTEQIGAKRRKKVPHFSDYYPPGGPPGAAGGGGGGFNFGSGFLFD

[1] = molecular target: T2, GST-Nv-NF-kB (Cys allele) (Nematostella vectensis, UniProt E5G601 2-411)
T2 sequence: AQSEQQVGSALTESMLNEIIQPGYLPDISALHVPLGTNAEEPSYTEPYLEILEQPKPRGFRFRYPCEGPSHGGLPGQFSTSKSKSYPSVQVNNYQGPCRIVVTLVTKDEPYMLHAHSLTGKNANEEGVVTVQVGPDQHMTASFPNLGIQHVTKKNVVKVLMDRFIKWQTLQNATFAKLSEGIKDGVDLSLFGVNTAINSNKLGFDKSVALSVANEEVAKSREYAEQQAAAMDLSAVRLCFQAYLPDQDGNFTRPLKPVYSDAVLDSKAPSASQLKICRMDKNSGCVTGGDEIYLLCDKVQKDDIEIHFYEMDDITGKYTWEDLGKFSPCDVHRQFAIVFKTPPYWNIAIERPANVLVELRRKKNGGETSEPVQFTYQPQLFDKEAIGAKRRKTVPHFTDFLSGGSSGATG

[2] = molecular target: T3, GST-Nv-NF-kB (Ser allele) (Nematostella vectensis, UniProt A7UNT2 2-411)
T3 sequence: T2 sequence with Q21R, C66S, S207N, E215Q, V217A, E225K, A268E, D399E

GST-Co-NF-kB = molecular target: T4, GST-Co-NF-kB (Capsaspora owczarzaki, UniProt F1ARL5 200-546)
T4 sequence: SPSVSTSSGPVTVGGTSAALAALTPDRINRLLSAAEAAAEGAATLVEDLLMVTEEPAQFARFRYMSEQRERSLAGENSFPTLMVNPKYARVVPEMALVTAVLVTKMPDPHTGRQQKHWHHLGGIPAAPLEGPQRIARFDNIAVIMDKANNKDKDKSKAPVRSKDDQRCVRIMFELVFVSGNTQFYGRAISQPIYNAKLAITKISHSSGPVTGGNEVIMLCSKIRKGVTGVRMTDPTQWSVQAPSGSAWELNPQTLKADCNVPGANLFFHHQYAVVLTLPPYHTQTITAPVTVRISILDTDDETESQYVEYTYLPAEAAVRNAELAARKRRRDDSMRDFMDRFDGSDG

GST-Dm-Relish = molecular target: T5, GST-Dm-Relish (Drosophila melanogaster, UniProt Q94527 99-473)
T5 sequence: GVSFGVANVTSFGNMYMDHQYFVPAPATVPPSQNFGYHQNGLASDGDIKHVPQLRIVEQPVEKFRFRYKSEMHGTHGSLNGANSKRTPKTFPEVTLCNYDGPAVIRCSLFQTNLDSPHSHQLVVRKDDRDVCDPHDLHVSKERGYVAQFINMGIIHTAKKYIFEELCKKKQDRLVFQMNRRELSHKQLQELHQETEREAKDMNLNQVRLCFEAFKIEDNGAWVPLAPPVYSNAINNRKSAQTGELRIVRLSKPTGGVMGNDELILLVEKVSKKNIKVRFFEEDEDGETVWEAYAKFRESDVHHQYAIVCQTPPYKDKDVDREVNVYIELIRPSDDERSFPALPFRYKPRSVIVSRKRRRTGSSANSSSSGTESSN

GST-Aq-NF-kB = molecular target: T6, GST-Aq-NF-kB (Amphimedon queenslandica, UniProt A9Y5G7 2-389)
T6 sequence: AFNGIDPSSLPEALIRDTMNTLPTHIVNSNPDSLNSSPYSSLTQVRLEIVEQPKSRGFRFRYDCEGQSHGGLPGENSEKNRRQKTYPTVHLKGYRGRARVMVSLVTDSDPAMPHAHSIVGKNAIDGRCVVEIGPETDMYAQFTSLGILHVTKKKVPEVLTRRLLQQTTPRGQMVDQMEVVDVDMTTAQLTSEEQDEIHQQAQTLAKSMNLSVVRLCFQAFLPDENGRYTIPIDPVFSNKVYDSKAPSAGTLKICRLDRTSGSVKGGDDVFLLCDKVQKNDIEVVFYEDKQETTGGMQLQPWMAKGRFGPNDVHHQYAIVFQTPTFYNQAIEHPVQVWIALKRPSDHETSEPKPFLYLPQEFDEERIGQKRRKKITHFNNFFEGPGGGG

GST-Hu-p50 = GST-Hu-p50 (Homo sapiens, UniProt P19838 7-356)
Sequence of GST-Hu-p50 (P19838 7-356): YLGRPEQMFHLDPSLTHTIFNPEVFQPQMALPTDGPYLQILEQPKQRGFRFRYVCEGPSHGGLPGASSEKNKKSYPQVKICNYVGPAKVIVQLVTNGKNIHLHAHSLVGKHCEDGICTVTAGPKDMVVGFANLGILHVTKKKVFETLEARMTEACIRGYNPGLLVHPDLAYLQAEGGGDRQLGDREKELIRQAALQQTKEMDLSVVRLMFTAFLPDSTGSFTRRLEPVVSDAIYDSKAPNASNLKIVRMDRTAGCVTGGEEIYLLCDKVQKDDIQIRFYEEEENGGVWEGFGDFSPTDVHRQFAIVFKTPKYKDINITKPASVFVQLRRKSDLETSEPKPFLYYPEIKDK

| Sequence | binding signal (GST-Ap-NF-kB RHD) [z-score] | binding signal [1] [z-score] | binding signal [2] [z-score] | binding signal (GST-Co-NF-kB) [z-score] | binding signal (GST-Dm-Relish) [z-score] | binding signal (GST-Aq-NF-kB) [z-score] | binding signal (GST-Hu-p50) [z-score] |
| --- | --- | --- | --- | --- | --- | --- | --- |
| CCGATTAACATCAAAATTCCCACTGATGTTAATCGGGTCTTGATTCGCTTGACGCTGCTG | 3.89 | 5.68 | 5.15 | 4.31 | 5.55 | 4.54 | 4.27 |
| CCGATTAACATCAGGATTGTCCCTGATGTTAATCGGGTCTTGATTCGCTTGACGCTGCTG | 2.96 | 3.96 | 2.92 | 1.06 | 1.57 | 5.51 | 2.84 |
| CCGATTAACATCAAGAGATCCCCTGATGTTAATCGGGTCTTGATTCGCTTGACGCTGCTG | 6.49 | 5.71 | 6.22 | 2.3 | 6.47 | 4.97 | 4.57 |
| CCGATTAACATCAGGGGAGGGAATGATGTTAATCGGGTCTTGATTCGCTTGACGCTGCTG | 3.95 | 5.44 | 5.03 | 5.53 | 2.13 | 5.17 | 3.3 |
| CCGATTAACATCAAAATTTACCCTGATGTTAATCGGGTCTTGATTCGCTTGACGCTGCTG | 3.17 | 5.04 | 6.15 | 4.27 | 4.47 | 5.23 | 4.09 |
| CCGATTAACATCAGGACAGCCCCTGATGTTAATCGGGTCTTGATTCGCTTGACGCTGCTG | 3.75 | 5.09 | 2.05 | 1.05 | 2.67 | 6.62 | 4.14 |
| CCGATTAACATCAGAAAGTCCCCTGATGTTAATCGGGTCTTGATTCGCTTGACGCTGCTG | 8.98 | 9.38 | 8.58 | 3.84 | 9.11 | 7.8 | 7.42 |
| CCGATTAACATCAATTTTCCCCATGATGTTAATCGGGTCTTGATTCGCTTGACGCTGCTG | 6.24 | 7.68 | 9.27 | 9.2 | 2.3 | 5.53 | 6.08 |
| CCGATTAACATCAGGGGGTTGACTGATGTTAATCGGGTCTTGATTCGCTTGACGCTGCTG | 4.64 | 3.2 | 3.62 | 1.93 | 4.51 | 3.95 | 4.25 |
| CCGATTAACATCACAAATCCCCCTGATGTTAATCGGGTCTTGATTCGCTTGACGCTGCTG | 8.39 | 8.44 | 9.23 | 6.1 | 7.73 | 6.8 | 7.16 |
| CCGATTAACATCAAAACCCCCCTTGATGTTAATCGGGTCTTGATTCGCTTGACGCTGCTG | 8.76 | 7.32 | 7.84 | 3.85 | 10.5 | 8.03 | 7 |
| CCGATTAACATCAGGGGGGTAGATGATGTTAATCGGGTCTTGATTCGCTTGACGCTGCTG | 4.07 | 3.34 | 3.24 | 5.47 | 3.11 | 3.59 | 3.2 |
| CCGATTAACATCAGGGAAAGCCCTGATGTTAATCGGGTCTTGATTCGCTTGACGCTGCTG | 6.37 | 8.76 | 4.62 | 1.84 | 7.96 | 8.88 | 4.93 |
| CCGATTAACATCAAGTCCCCCCATGATGTTAATCGGGTCTTGATTCGCTTGACGCTGCTG | 5.62 | 4.07 | 3.94 | 6.53 | 4.21 | 4.39 | 3.78 |
| CCGATTAACATCACCCGGGAAACTGATGTTAATCGGGTCTTGATTCGCTTGACGCTGCTG | 2.48 | 2.39 | 3.08 | 4.78 | 1.11 | 2.32 | 1.81 |
| CCGATTAACATCAGGGGAGTCCATGATGTTAATCGGGTCTTGATTCGCTTGACGCTGCTG | 6.16 | 3.64 | 4.15 | 3.05 | 6.79 | 4.34 | 3.32 |
| CCGATTAACATCAAAACTCCCCCTGATGTTAATCGGGTCTTGATTCGCTTGACGCTGCTG | 9.31 | 8.47 | 9.96 | 9.22 | 8.02 | 7.6 | 8.06 |
| CCGATTAACATCAAAAGTCCCCATGATGTTAATCGGGTCTTGATTCGCTTGACGCTGCTG | 7.92 | 7.91 | 7.59 | 3.45 | 8.38 | 7.23 | 6.84 |
| CCGATTAACATCAATTATCCCCCTGATGTTAATCGGGTCTTGATTCGCTTGACGCTGCTG | 6.74 | 5.48 | 6.6 | 7.87 | 4.31 | 5.15 | 5.52 |
| CCGATTAACATCAAAAATCCCAGTGATGTTAATCGGGTCTTGATTCGCTTGACGCTGCTG | 3.43 | 3.35 | 2.65 | 2.44 | 7.35 | 3.8 | 3.5 |
| CCGATTAACATCAGGGGGCTATATGATGTTAATCGGGTCTTGATTCGCTTGACGCTGCTG | 3.62 | 3.23 | 2.2 | 1.85 | 2.75 | 3.69 | 3.35 |
| CCGATTAACATCAAAGTCTCCCCTGATGTTAATCGGGTCTTGATTCGCTTGACGCTGCTG | 5.38 | 4.52 | 5.65 | 7.88 | 1.57 | 3.98 | 3.28 |
| CCGATTAACATCAATATCCCCCATGATGTTAATCGGGTCTTGATTCGCTTGACGCTGCTG | 6.62 | 4.94 | 5.43 | 6.5 | 3.73 | 4.55 | 5.2 |
| CCGATTAACATCAGGGAAACACATGATGTTAATCGGGTCTTGATTCGCTTGACGCTGCTG | 2.17 | 2.95 | 3.46 | 3.05 | 6.06 | 3.52 | 1.39 |
